Measured values published in PubChem BioAssay (Tox21).
Records with an inconclusive call do not appear. Entries that show only a call come without a potency. Activity calls are given as the source filed them. Calls come from the whole dose curve; as a rule, active = well fitted curve in the direction sought with a large enough effect in the repeat runs; inconclusive = weak or mixed curves; inactive = no such curve, though single readings can be large; an effect the other way counts as inactive or inconclusive.

What was measured:
[1] = biological target: Cytochrome P450 2C19 (Homo sapiens) (UniProt P33261); assay: Cytochrome P450 Family 2 Subfamily C Member 19 (CYP2C19) small molecule antagonists: luciferase reporter qHTS assay (AID 1671197); note: nearly all actives have a fitted effect of over 65% in size; note: potency is the fitted concentration of half-maximal effect; for activity change, negative = inhibition: series mostly up to about 120 µM
Chain of Cytochrome P450 2C19 (Homo sapiens) (P33261 whole entry, looked up): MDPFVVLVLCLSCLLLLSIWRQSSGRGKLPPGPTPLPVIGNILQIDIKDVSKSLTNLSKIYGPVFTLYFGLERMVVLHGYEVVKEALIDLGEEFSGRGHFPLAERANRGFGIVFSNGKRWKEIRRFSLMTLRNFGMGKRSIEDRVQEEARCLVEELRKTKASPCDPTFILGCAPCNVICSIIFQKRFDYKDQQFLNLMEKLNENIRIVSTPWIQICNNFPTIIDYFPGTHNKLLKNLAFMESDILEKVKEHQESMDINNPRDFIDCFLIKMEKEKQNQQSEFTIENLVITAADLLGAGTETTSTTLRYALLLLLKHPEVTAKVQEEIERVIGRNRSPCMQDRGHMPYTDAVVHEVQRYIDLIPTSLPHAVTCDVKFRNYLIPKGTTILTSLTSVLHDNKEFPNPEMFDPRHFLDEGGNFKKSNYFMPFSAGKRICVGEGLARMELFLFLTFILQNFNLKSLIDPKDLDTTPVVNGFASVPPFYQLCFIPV
Method in brief: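 Luminescent readout of CYP2C19 activity: luciferin product detected 20 min after adding detection reagent. Before that, compound and enzyme-substrate mix preincubated 10 min at room temperature; NADPH-regenerating system started a 1 h, 37C reaction. Ketoconazole as positive control.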

[2] = biological target: Cytochrome P450 2C9 (Homo sapiens) (UniProt P11712); assay: Cytochrome P450 Family 2 Subfamily C Member 9 (CYP2C9) small molecule antagonists: luciferase reporter qHTS assay (AID 1671198); note: nearly all actives have a fitted effect of over 50% in size; note: potency is the fitted concentration of half-maximal effect; for activity change, negative = inhibition: series mostly up to about 120 µM
Chain of Cytochrome P450 2C9 (Homo sapiens) (P11712 whole entry, looked up): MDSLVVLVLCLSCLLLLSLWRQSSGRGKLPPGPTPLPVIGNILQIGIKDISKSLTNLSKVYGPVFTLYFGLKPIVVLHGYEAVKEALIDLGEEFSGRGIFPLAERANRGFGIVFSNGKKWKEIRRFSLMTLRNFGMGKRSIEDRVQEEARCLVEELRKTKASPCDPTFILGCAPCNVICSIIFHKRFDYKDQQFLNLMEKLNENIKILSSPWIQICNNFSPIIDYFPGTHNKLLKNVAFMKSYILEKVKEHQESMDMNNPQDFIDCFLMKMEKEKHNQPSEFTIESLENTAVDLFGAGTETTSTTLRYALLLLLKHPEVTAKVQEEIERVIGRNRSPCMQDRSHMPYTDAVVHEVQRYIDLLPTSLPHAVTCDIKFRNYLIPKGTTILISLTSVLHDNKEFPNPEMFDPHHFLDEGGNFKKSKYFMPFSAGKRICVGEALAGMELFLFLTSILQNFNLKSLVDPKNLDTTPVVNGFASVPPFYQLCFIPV
Method in brief: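 CYP2C9 activity was measured with a P450-Glo proluciferin substrate. Enzyme–substrate mix was held with compound for 10 min at room temperature, then NADPH regeneration solution was added for 1 h at 37C. Luciferin product was read as luminescence.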

[3] = biological target: Cytochrome P450 1A2 (Homo sapiens) (UniProt P05177); assay: Cytochrome P450 Family 1 Subfamily A Member 2 (CYP1A2) small molecule antagonists: luciferase reporter qHTS assay (AID 1671199); note: nearly all actives have a fitted effect of over 50% in size; note: potency is the fitted concentration of half-maximal effect; for activity change, negative = inhibition: series mostly up to about 120 µM
Chain of Cytochrome P450 1A2 (Homo sapiens) (P05177 whole entry, looked up): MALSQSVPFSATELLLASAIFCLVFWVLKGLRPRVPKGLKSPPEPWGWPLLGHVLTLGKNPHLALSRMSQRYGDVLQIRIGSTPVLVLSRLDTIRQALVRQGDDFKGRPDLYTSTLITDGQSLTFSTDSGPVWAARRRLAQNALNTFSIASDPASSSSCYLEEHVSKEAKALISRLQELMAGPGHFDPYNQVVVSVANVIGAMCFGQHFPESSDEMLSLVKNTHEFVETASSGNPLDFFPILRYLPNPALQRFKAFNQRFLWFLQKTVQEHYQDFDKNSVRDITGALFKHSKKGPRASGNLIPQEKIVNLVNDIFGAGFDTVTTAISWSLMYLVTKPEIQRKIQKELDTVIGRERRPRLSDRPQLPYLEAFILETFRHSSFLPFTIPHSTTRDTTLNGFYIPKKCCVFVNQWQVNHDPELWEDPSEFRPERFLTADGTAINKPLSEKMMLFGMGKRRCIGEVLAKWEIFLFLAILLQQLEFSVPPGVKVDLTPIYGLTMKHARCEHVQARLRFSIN
Method in brief: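 Luminescence readout (relative luminescence units) after luciferin detection reagent, 20 min RT. Preceded by 1 h room-temperature CYP1A2 reaction with NADPH regeneration solution following 10 min compound preincubation with enzyme and proluciferin substrate. Furafylline positive control.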

[4] = biological target: Cytochrome P450 3A4 (Homo sapiens) (UniProt P08684); assay: Cytochrome P450 Family 3 Subfamily A Member 4 (CYP3A4) small molecule antagonists: luciferase reporter qHTS assay (AID 1671201); note: nearly all actives have a fitted effect of over 50% in size; note: potency is the fitted concentration of half-maximal effect; for activity change, negative = inhibition: series mostly up to about 120 µM
Chain of Cytochrome P450 3A4 (Homo sapiens) (P08684 whole entry, looked up): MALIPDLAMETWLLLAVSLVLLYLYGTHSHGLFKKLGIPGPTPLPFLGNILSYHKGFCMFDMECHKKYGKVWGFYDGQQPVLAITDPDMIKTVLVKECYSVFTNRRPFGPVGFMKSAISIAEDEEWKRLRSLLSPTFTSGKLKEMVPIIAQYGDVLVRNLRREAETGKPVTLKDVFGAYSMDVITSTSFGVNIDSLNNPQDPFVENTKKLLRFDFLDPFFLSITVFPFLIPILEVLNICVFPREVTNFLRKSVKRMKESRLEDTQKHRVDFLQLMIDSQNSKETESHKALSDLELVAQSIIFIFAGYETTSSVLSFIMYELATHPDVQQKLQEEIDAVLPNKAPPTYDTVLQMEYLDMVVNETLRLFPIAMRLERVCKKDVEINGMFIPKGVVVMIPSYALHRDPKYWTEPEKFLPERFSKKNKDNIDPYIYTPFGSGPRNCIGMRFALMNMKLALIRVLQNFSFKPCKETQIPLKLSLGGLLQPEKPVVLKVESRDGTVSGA
Method in brief: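 qHTS, 1536-well. CYP3A4 + proluciferin substrate, cpd 10 min RT → NADPH regen 1 h RT → detection reagent 20 min → luminescence (RLU). Ketoconazole positive control.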

[5] = biological target: Voltage-gated inwardly rectifying potassium channel KCNH2 (Homo sapiens) (UniProt Q12809); assay: Human Ether-a-go-go-Related Gene (hERG) channel small molecule antagonists: fluorescence cell-based qHTS assay (AID 1671200);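 note: hERG-expressing U2OS cells given a thallium stimulus after FluxOR II dye loading; series mostly up to about 77 µM; nearly all actives have a fitted effect of over 50% in size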
Chain of Voltage-gated inwardly rectifying potassium channel KCNH2 (Homo sapiens) (Q12809 whole entry, looked up): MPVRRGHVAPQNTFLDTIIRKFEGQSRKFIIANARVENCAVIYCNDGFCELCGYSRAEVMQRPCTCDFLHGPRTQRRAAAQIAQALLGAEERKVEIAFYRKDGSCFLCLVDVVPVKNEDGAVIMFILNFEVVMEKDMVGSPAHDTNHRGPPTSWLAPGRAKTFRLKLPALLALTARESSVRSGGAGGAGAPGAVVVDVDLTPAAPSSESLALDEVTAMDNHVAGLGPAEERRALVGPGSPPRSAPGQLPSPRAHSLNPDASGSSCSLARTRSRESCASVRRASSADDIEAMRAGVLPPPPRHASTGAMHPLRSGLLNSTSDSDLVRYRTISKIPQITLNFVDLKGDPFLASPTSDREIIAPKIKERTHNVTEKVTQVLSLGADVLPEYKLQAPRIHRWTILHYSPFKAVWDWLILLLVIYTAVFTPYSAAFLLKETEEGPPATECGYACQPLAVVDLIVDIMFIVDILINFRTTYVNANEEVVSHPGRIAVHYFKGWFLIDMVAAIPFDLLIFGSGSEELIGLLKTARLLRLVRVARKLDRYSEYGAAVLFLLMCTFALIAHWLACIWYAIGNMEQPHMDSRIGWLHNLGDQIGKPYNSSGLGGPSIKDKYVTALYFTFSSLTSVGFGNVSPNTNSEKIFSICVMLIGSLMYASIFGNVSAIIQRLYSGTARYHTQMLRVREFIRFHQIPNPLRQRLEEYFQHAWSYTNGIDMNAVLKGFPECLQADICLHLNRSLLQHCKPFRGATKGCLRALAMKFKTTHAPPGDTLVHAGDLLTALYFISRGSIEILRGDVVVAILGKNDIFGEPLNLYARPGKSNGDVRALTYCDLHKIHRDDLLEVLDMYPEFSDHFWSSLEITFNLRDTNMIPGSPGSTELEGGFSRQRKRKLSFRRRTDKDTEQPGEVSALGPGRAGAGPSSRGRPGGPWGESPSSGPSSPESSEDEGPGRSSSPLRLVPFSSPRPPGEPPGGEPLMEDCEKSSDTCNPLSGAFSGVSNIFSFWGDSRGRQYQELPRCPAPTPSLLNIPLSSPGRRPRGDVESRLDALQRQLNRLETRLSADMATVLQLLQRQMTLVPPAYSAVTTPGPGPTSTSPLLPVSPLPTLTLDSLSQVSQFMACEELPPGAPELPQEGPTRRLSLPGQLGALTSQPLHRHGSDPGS
Method in brief: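 Fluorescence at 540 nm emission (480 nm excitation) was recorded kinetically for 2 min at 1-second intervals once the thallium-containing stimulus reached cells previously loaded with FluxOR II dye.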

CC(=O)NO
Potency [1]: inactive
Potency [2]: inactive
Potency [3]: inactive
Potency [4]: inactive

C=CCOC(=O)CCC1CCCCC1
Potency [1]: inactive
Potency [2]: inactive
Potency [3]: inactive
Potency [4]: inactive

Brc1c2ccccc2c(Br)c2ccccc12
activity change, negative = inhibition [1]: -7.43% [at 10.5 µM] (inactive)
activity change, negative = inhibition [2]: -3.76% [at 10.5 µM] (inactive)
Potency [3]: 0.719 µM (active)
activity change, negative = inhibition [4]: 1.1% [at 10.5 µM] (inactive)

COCC(C)OC(C)=O (stereo not drawn)
Potency [1]: inactive
Potency [2]: inactive
Potency [5]: inactive
Potency [4]: inactive

COc1cccc(N(C)C(=S)Oc2ccc3c(c2)CCCC3)n1
Potency [1]: 2.75 µM (active)
Potency [3]: 24.5 µM (active)
Potency [5]: inactive

CCCCC(CC)CN1C(=O)C2C3C=CC(C3)C2C1=O (stereo not drawn)
Potency [1]: 3.56 µM (active)
Potency [2]: 7.96 µM (active)
Potency [3]: 17.8 µM (active)
Potency [4]: 1 µM (active)

CCCCOC(=O)CCCCCCCC(=O)OCCCC
Potency [1]: 35.6 µM (active)
Potency [2]: 44.8 µM (active)
Potency [4]: inactive

COS(=O)(=O)C(F)(F)F
Potency [1]: inactive
Potency [2]: inactive
Potency [5]: inactive
Potency [4]: inactive

O=C(O)c1ccco1
Potency [1]: inactive
Potency [2]: inactive
Potency [5]: inactive
Potency [4]: inactive

Nc1ccccc1S(=O)(=O)c1ccccc1
Potency [1]: inactive
Potency [2]: inactive
Potency [5]: inactive

COC(=O)c1ccc(I)cc1S(=O)(=O)NC(=O)Nc1nc(C)nc(OC)n1
Potency [1]: inactive
Potency [2]: 34.1 µM (active)
Potency [4]: inactive

NS(=O)(=O)c1ccc(N2CCCCS2(=O)=O)cc1
Potency [1]: inactive
Potency [2]: inactive
Potency [3]: inactive
Potency [4]: inactive

CCCCCCCCCCCCCCCCOS(=O)(=O)O
Potency [1]: inactive
Potency [3]: inactive
Potency [5]: inactive
Potency [4]: inactive
